Measured values reported in PubChem BioAssay (Tox21).
Records with an inconclusive call do not appear. Active and inactive are the calls of the source. Unless noted, the call rests on the fitted dose curve; in most records, active means well fitted curve in the direction sought with a large enough effect in the repeat runs; inconclusive means weak or mixed curves; inactive means no such curve, though single readings can be large; an effect the other way counts as inactive or inconclusive.

Legend:
[1] = qHTS assay to identify small molecule agonists of the peroxisome proliferator-activated receptor delta (PPARd) signaling pathway - cell viability counter screen (AID 743211); further: on the % scale 0 is the no-effect control and ±100 the full control effect; nearly all actives have a fitted effect of over 55% in size
In short: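 Counter screen for cytotoxicity run in parallel with the PPARd reporter screen. Beta-lactamase reporter HEK293H cells exposed to compounds 17 h; ATP-based CellTiter-Glo luminescence quantified viability.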

[2] = target: Peroxisome proliferator-activated receptor delta (Homo sapiens) (UniProt Q03181); assay: qHTS assay to identify small molecule agonists of the peroxisome proliferator-activated receptor delta (PPARd) signaling pathway (AID 743212; calls by dose curve; further: on the % scale 0 is the no-effect control and ±100 the full control effect)
Chain of Peroxisome proliferator-activated receptor delta (Homo sapiens) (Q03181 whole entry, looked up): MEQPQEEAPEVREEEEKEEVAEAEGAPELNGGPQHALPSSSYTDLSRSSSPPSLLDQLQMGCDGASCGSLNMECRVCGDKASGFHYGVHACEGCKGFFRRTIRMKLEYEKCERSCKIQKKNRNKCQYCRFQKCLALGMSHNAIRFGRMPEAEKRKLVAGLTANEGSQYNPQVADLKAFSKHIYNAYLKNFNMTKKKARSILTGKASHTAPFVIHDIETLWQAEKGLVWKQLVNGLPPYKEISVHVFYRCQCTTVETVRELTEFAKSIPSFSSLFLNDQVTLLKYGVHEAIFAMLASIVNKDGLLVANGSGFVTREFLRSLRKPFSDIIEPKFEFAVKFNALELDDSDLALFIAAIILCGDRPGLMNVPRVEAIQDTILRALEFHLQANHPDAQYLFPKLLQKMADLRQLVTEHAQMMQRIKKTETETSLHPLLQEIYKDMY
In short: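 GeneBLAzer UAS-bla HEK293H cells carrying a PPARδ construct were exposed to compounds at 37 °C. Beta-lactamase activity was read by FRET fluorescence after 2 h at room temperature with LiveBLAzer B/G substrate.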

[3] = qHTS assay to identify small molecule antagonists of the peroxisome proliferator-activated receptor delta (PPARd) signaling pathway - cell viability counter screen (AID 743213); further: on the % scale 0 is the no-effect control and ±100 the full control effect; nearly all actives have a fitted effect of over 50% in size
In short: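 Cytotoxicity counter screen: CellTiter-Glo luminescence read 30 min after addition, in the same wells as the reporter assay. There, PPARd UAS-bla HEK293H cells (3000/well) were treated 17 h at 37 C with compound and 300 nM L165041.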

[4] = target: Peroxisome proliferator-activated receptor delta (Homo sapiens) (UniProt Q03181); assay: qHTS assay to identify small molecule antagonists of the peroxisome proliferator-activated receptor delta (PPARd) signaling pathway (AID 743215; active means well fitted inhibition curve with a large enough effect in the signal ratio in the repeat runs, not every such curve was filed as active; the % refers to the signal ratio;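 further: cells stimulated with agonist L165041 at 300 nM final during compound exposure; series mostly up to about 62 µM; on the % scale 0 is the no-effect control and ±100 the full control effect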)
In short: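 PPARd-bla HEK293H cells (UAS-bla reporter) preincubated 5 h, then given compound plus 300 nM final L165041 agonist for 17 h at 37 C. Beta-lactamase activity read by LiveBLAzer B/G FRET substrate fluorescence after 2 h at room temperature.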

[5] = qHTS assay to identify small molecule agonists of the farnesoid-X-receptor (FXR) signaling pathway - cell viability counter screen (AID 743218); further: on the % scale 0 is the no-effect control and ±100 the full control effect; nearly all actives have a fitted effect of over 45% in size
In short: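 FXR-UAS-bla HEK 293T cells exposed to compounds for 16 h at 37C. Cytotoxicity read in the same wells by CellTiter-Glo luminescence after 30 min at room temperature, following the beta-lactamase FRET read.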

[6] = target: Vitamin D3 receptor (Homo sapiens) (UniProt P11473); assay: qHTS assay to identify small molecule agonists of the vitamin D receptor (VDR) signaling pathway (AID 743222; calls by dose curve; further: on the % scale 0 is the no-effect control and ±100 the full control effect)
Chain of Vitamin D3 receptor (Homo sapiens) (P11473 whole entry, looked up): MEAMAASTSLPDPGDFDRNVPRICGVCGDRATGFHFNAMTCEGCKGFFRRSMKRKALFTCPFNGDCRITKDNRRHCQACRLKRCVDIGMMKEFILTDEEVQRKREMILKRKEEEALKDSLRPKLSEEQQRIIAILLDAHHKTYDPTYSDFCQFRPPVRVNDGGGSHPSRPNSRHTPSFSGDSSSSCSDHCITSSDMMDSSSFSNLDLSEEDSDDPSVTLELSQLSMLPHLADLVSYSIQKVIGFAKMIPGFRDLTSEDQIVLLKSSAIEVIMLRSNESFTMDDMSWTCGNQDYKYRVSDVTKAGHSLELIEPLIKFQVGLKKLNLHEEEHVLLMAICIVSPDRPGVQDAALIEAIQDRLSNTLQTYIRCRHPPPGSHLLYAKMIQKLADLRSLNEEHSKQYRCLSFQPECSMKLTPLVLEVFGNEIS
In short: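 VDR-bla cells plated 4 h at 37 C, then exposed to compounds for 16 h at 37 C. Beta-lactamase reporter activity measured by fluorescence after 2 h room-temperature loading with LiveBLAzer B/G FRET substrate.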

[7] = target: Vitamin D3 receptor (Homo sapiens) (UniProt P11473); assay: qHTS assay to identify small molecule antagonists of the vitamin D receptor (VDR) signaling pathway (AID 743223; active means well fitted inhibition curve with a large enough effect in the signal ratio in the repeat runs, not every such curve was filed as active; the % refers to the signal ratio; further: on the % scale 0 is the no-effect control and ±100 the full control effect)
In short: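 Cells carrying a VDR-driven beta-lactamase reporter (VDR-bla) were co-treated with compound and 3 nM final 1alpha,25-dihydroxyvitamin D3 for 16 h at 37C; reporter activity was measured as FRET substrate fluorescence after 2 h at room temperature.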

[8] = qHTS assay to identify small molecule antagonists of the vitamin D receptor (VDR) signaling pathway - cell viability counter screen (AID 743225); further: on the % scale 0 is the no-effect control and ±100 the full control effect; nearly all actives have a fitted effect of over 50% in size
In short: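 HEK293T VDR-bla; cpd + 1a,25-(OH)2D3 3 nM final, 16 h 37C/5% CO2; B/G FRET substrate 2 h RT; then CellTiter-Glo 30 min RT, luminescence.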

[9] = qHTS assay to identify small molecule agonists of the endoplasmic reticulum stress response signaling pathway (AID 1159516; active means well fitted activation curve with a large enough effect in the signal ratio in the repeat runs, not every such curve was filed as active; the % refers to the signal ratio; further: on the % scale 0 is the no-effect control and ±100 the full control effect)
In short: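 CellSensor ESRE-bla HeLa cells, 1,500 per well, plated overnight, then exposed to compounds for 5 hr at 37 C. Beta-lactamase reporter read with LiveBLAzer B/G FRET substrate after 2 hr at room temperature, 405 nm excitation, 460 and 530 nm emission.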

[10] = qHTS assay to identify small molecule agonists of the endoplasmic reticulum stress response signaling pathway - cell viability counter screen (AID 1159517; calls by dose curve;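 further: HeLa cells carrying an ER stress response element beta-lactamase reporter; series mostly up to about 61 µM; on the % scale 0 is the no-effect control and ±100 the full control effect; nearly all actives have a fitted effect of over 50% in size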)
In short: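 ESRE-bla HeLa cells, 1,500 per well, seeded overnight then treated with compounds for 5 hr at 37 C. After the beta-lactamase read, viability in the same wells is measured by CellTiter-Glo luminescence after 30 min at room temperature.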

[11] = qHTS assay to identify small molecule antagonists of the retinoid-related orphan receptor gamma (ROR-gamma) signaling pathway - cell viability counter screen (AID 1159520); further: on the % scale 0 is the no-effect control and ±100 the full control effect; nearly all actives have a fitted effect of over 50% in size
In short: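 Tet-on ROR gamma CHO cells were given compounds for 2 hr, then doxycycline hyclate at 1 uM final, and incubated 16 hr at 37 C. Viability was measured as ATP content by CellTiter-Glo luminescence.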

[12] = target: Nuclear receptor ROR-gamma (Homo sapiens) (UniProt P51449); assay: qHTS assay to identify small molecule antagonists of the retinoid-related orphan receptor gamma (ROR-gamma) signaling pathway (AID 1159521)
In short: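 Cells were plated, rested 4 h at 37 C, exposed to compounds for 2 h, then given 1 uM final doxycycline hyclate to induce RORγ expression. After 16 h, ONE-Glo luminescence from the ROR response element reporter was measured.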

[13] = qHTS assay to identify small molecule agonists of the AP-1 signaling pathway - cell viability counter screen (AID 1159525; calls by dose curve; further: nearly all actives have a fitted effect of over 55% in size)
In short: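 AP-1-bla ME-180 cells in Opti-MEM with 0.5% dialyzed FBS, compound exposure 5 h at 37 C in 15-point titration. Viability read in the same wells as ATP content by CellTiter-Glo luminescence, normalised to tetra-n-octylammonium bromide and DMSO controls.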

[14] = qHTS assay to identify small molecule agonists of the AP-1 signaling pathway (AID 1159526; calls by dose curve; further: on the % scale 0 is the no-effect control and ±100 the full control effect)
[15] = target: Retinoic acid receptor RXR-alpha (Homo sapiens) (UniProt P19793); assay: qHTS assay to identify small molecule agonists of the RXR signaling pathway (AID 1159527; calls by dose curve; further: on the % scale 0 is the no-effect control and ±100 the full control effect; nearly all actives have a fitted effect of over 35% in size)
Chain of Retinoic acid receptor RXR-alpha (Homo sapiens) (P19793 whole entry, looked up): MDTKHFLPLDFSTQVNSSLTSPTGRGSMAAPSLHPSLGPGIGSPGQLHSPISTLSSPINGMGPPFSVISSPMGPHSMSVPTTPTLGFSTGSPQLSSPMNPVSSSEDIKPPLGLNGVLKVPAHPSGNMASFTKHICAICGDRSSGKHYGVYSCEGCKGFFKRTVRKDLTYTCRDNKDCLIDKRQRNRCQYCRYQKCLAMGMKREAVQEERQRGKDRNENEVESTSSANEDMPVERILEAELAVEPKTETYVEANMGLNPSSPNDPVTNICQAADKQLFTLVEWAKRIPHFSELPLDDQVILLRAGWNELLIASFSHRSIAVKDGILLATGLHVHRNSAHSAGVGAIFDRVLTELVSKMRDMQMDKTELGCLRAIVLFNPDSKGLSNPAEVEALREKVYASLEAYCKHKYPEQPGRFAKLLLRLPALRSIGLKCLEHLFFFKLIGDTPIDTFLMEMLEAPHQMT
In short: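 Cells plated at 2,000/well, rested 5 hr at 37 C, pin-dosed with DMSO compound solutions, incubated 16 hr, then loaded with B/G FRET substrate for 2 hr at RT before dual-emission fluorescence reading.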

[16] = qHTS assay to identify small molecule agonists of the vitamin D receptor (VDR) signaling pathway - cell viability counter screen (AID 743224)
In short: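 VDR-bla cells, 4 h after plating, exposed to compounds for 16 h at 37C; viability then read in the same wells as CellTiter-Glo luminescence after 30 min at room temperature, following the bla FRET read.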

[17] = qHTS assay to identify small molecule antagonists of the farnesoid-X-receptor (FXR) signaling pathway - cell viability counter screen (AID 743221; active means well fitted cell-killing curve with a large enough effect in the repeat runs, not every such curve was filed as active)
In short: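 Multiplexed counter screen: viability of FXR-bla HEK 293T cells under agonist stimulation by chenodeoxycholic acid (50 uM, final) and test compound for 16 h at 37 C, measured by CellTiter-Glo luminescence in the reporter wells.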

[18] = target: Bile acid receptor (Homo sapiens) (UniProt Q96RI1); assay: qHTS assay to identify small molecule antagonists of the farnesoid-X-receptor (FXR) signaling pathway (AID 743217; active means well fitted inhibition curve with a large enough effect in the signal ratio in the repeat runs, not every such curve was filed as active; the % refers to the signal ratio; further: on the % scale 0 is the no-effect control and ±100 the full control effect)
Chain of Bile acid receptor (Homo sapiens) (Q96RI1 whole entry, looked up): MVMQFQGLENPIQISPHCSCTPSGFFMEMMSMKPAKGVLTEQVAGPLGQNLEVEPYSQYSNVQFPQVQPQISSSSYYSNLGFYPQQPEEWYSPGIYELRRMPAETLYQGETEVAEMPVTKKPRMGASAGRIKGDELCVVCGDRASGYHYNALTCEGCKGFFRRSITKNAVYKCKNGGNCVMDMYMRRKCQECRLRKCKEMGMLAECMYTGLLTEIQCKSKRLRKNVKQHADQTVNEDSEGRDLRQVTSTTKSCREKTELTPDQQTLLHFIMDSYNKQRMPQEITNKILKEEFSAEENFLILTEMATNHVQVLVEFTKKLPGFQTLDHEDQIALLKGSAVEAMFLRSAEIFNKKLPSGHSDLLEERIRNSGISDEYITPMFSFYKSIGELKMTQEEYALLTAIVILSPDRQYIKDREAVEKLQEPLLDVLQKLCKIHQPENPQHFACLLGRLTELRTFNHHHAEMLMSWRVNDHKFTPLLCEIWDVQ
In short: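 FXR-UAS-bla HEK 293T cells (beta-lactamase reporter) given compound plus chenodeoxycholic acid (50 uM final), 16 h at 37C. LiveBLAzer B/G FRET substrate added for 2 h at room temperature; fluorescence read.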

[19] = target: Bile acid receptor (Homo sapiens) (UniProt Q96RI1); assay: qHTS assay to identify small molecule agonists of the farnesoid-X-receptor (FXR) signaling pathway (AID 743220; active means well fitted activation curve with a large enough effect in the signal ratio in the repeat runs, not every such curve was filed as active; the % refers to the signal ratio; further: on the % scale 0 is the no-effect control and ±100 the full control effect)
In short: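 Beta-lactamase reporter under UAS control in GeneBLAzer FXR HEK 293T cells (5000/well) measured with LiveBLAzer FRET substrate after 2 h at room temperature. Compound exposure lasted 16 h at 37C.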

Cc1cc(C)c(S(=O)(=O)O)cc1N=Nc1cc(S(=O)(=O)O)c2ccccc2c1O
inactive: Potency [1] | outcome [2] | Potency [3] | outcome [4] | Potency [5] | outcome [6] | Potency [7] | Potency [8] | Potency [9] | outcome [10] | Potency [11] | Potency [12] | Potency [13] | Potency [14] | Potency [15]

Cc1c(Cn2ccnc2)c2ccccc2n1CCC(=O)O
inactive: Potency [1] | outcome [2] | Potency [3] | Potency [5] | outcome [6] | Potency [16] | Potency [8] | Potency [9] | outcome [10] | Potency [11] | Potency [12] | Potency [13] | Potency [15]

C[Si](C)O[Si](C)(C)O[Si](C)(C)O[Si](C)C
inactive: Potency [1] | Potency [3] | Potency [5] | Potency [17] | outcome [6] | Potency [7] | Potency [16] | Potency [8] | Potency [9] | outcome [10] | Potency [11] | Potency [12] | Potency [13] | Potency [14]

CC(C)(C)c1cc(CCC(=O)OCC(COC(=O)CCc2cc(C(C)(C)C)c(O)c(C(C)(C)C)c2)(COC(=O)CCc2cc(C(C)(C)C)c(O)c(C(C)(C)C)c2)COC(=O)CCc2cc(C(C)(C)C)c(O)c(C(C)(C)C)c2)cc(C(C)(C)C)c1O
inactive: Potency [1] | outcome [2] | Potency [3] | outcome [4] | outcome [18] | Potency [5] | outcome [19] | Potency [17] | outcome [6] | Potency [16] | Potency [9] | outcome [10] | Potency [11] | Potency [12] | Potency [13] | Potency [14]

O=C(NS(=O)(=O)/C=C/c1cccs1)c1ccc(F)cc1Br
inactive: Potency [1] | outcome [2] | Potency [3] | outcome [18] | Potency [5] | outcome [19] | Potency [17] | outcome [6] | Potency [16] | Potency [8] | Potency [9] | outcome [10] | Potency [11] | Potency [12] | Potency [13] | Potency [14]

O=C(CCN1CCN2CCCC2C1)N1c2ccccc2Sc2ccc(Cl)cc21 (centres undefined)
inactive: Potency [1] | Potency [17] | outcome [6] | Potency [16] | Potency [8] | Potency [9] | outcome [10] | activity, negative = cytotoxicity [11] -0.0801% [at 19 µM] | activity change, negative = inhibition [12] -2.48% [at 19 µM] | viability change, negative = cytotoxic [13] -1.69% [at 15.8 µM] | activation [14] -5.81% [at 15.8 µM]

O=S1(=O)N=C(O)c2ccccc21
inactive: Potency [1] | Potency [3] | Potency [5] | Potency [16] | Potency [8] | Potency [9] | outcome [10] | Potency [11] | Potency [12] | Potency [13] | Potency [14]

O=C(O)Cn1c(C(=O)Nc2nc(-c3ccccc3Cl)cs2)cc2ccccc21
inactive: Potency [1] | Potency [3] | outcome [18] | Potency [5] | outcome [19] | Potency [17] | Potency [7] | Potency [16] | Potency [8] | Potency [9] | outcome [10] | Potency [11] | Potency [12] | Potency [13]

CC1=CCC(C(C)C)C=C1 (centres undefined)
inactive: Potency [1] | Potency [3] | Potency [5] | Potency [16] | Potency [8] | Potency [9] | outcome [10] | Potency [11] | Potency [13] | Potency [14] | Potency [15]

NCc1ccccc1
inactive: Potency [1] | Potency [3] | Potency [5] | Potency [7] | Potency [16] | Potency [8] | Potency [9] | outcome [10] | Potency [11] | Potency [12] | Potency [13] | Potency [14]

CCCCC(CC)(CO)CO
inactive: Potency [1] | outcome [2] | Potency [3] | outcome [4] | outcome [18] | Potency [5] | outcome [19] | Potency [17] | outcome [6] | Potency [8] | Potency [9] | outcome [10] | Potency [11] | Potency [12] | Potency [13] | Potency [14]

NC(=S)N/N=C/c1cccnc1
inactive: Potency [1] | outcome [2] | Potency [3] | outcome [4] | Potency [5] | Potency [17] | Potency [7] | Potency [16] | Potency [8] | Potency [9] | outcome [10] | Potency [11] | Potency [12] | Potency [13] | Potency [14]
